# Assay results reported in the supplement of paper PMC7858590.
# Values joined by “and” are separate entries in the source; they are usually repeats but may differ in a detail not shown here. Equal values may be shown once. ± gives the standard deviation of the averaged measurements. Whole data set: some 3,800 compounds, median “cell shape (eccentricity) Z-score vs DMSO control” near 1.1, cut for the lowest 2% near -4.7. Shown is part of a subset that was picked to be rich in the lowest values.
# System: human monocyte-derived macrophages (M0)
# Assay: cell shape (eccentricity) Z-score vs DMSO control; higher = more elongated, M2-like morphology
# Settings: 20 µM; 24 h; macrophage state: M0 (M-CSF)
# Protocol: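 Primary human monocyte-derived macrophages (M-CSF differentiated, pooled from 4 donors, 5000 cells/well in 384-well plates) were treated with each compound at 20 uM for 24 h, then fixed and stained with phalloidin/DAPI and imaged on an Opera Phenix (6 fields, about 1000 cells/well). Cell eccentricity was measured with CellProfiler, and a Z-score (t-test) was computed against 4 DMSO control wells in the same row. Negative values mean round (M1-like) cells and positive values mean elongated (M2-like) cells; the paper's hit cutoffs are Z <= -4 (M1) and Z >= 6 (M2). Scale: negative = round, M1-like.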
row,Structure (SMILES),cell shape (Z-score)
1,OCCOCCN1CCN(C2=Nc3ccccc3Sc3ccccc32)CC1,2.19
2,Cc1cc(O)cc2oc3cc(O)cc(O)c3c(=O)c12,-1.58
3,CCc1cc(C(C)=O)c(O)cc1OCCCCCC(C)(C)c1nnn[nH]1,1.49
4,Cc1cc(=O)oc2c(O)c(O)ccc12,1.41
5,NCCCCCc1cnc[nH]1,-0.662
6,CCOc1ccc(Cc2cc([C@@H]3O[C@H](CO)[C@@H](O)[C@H](O)[C@H]3O)ccc2Cl)cc1,-0.0179
7,Cc1cc(O)c(C)c2c1Oc1c(C)c(O)cc(C)c1C(=O)O2,-6.49
8,CC(C)n1cnc2c(NCc3ccccc3O)nc(NCCCO)nc21,3.13
9,COc1cc2nc(N3CCCN(C)CC3)nc(NC3CCN(Cc4ccccc4)CC3)c2cc1OC,3.25
10,CC(=O)O[C@@H]1CC2C(C)(C)C(=O)C=C[C@]2(C)C2CC[C@@]3(C)[C@H](c4ccoc4)OC(=O)[C@H]4O[C@]43[C@@]21C (stereo partly drawn),-4.89
11,O=C1c2cccc(O)c2C(=O)c2c(O)cccc21,3.05
12,OC(CN1CCNCC1)Cn1c2ccc(Br)cc2c2cc(Br)ccc21 (stereo not drawn),-4.09
13,C[C@@H](C1=C(CCN(C)C)Cc2ccccc21)c1ccccn1,1.35
14,COc1ccc2nc(NC(=O)Nc3ccccc3)sc2c1,2.21
15,COC(=O)Nc1nc2cc(Sc3ccccc3)ccc2[nH]1,-2.59 ± 3.9
16,CC(C)=CCC1Cc2c(cc(O)c(C(=O)C(C)C)c2O)OC1(C)C (stereo not drawn),3.41
17,Cc1cc(N2CCCCC2)nc2ccccc12,0.281
18,O=C(c1ccc(Nc2nccc(-c3cc4ccccc4s3)n2)cc1)N1CCC(N2CCCC2)CC1,-4.98
19,CCC(=O)OCC1=CCCC2C1(C)CCC(C)C2(C)CCC(C)CC(=O)O (stereo not drawn),0.255
20,N=C(N)NCCNS(=O)(=O)c1cccc2cnccc12,5.63

row,Structure (SMILES),cell shape (Z-score)
1,COc1cc(C)c(C(=O)O[C@H]2[C@@H](OC(C)=O)[C@H](n3ccc(=O)[nH]c3=O)O[C@@H]2CO)c(OC)c1,1.91 ± 0.92
2,COc1cc(OC2OC(COC3OCC(O)(CO)C3O)C(O)C(O)C2O)c2c(-c3ccc(O)c(O)c3)cc(=O)oc2c1 (stereo not drawn),-0.273
3,CC1(C)CCC(CN2CCN(c3ccc(C(=O)NS(=O)(=O)c4ccc(NCC5CCOCC5)c([N+](=O)[O-])c4)c(Oc4cnc5[nH]ccc5c4)c3)CC2)=C(c2ccc(Cl)cc2)C1,6.74
4,C=C(NC(=O)C(=C)NC(=O)c1csc(C2=N[C@H]3c4csc(n4)[C@H]4NC(=O)c5csc(n5)[C@H]([C@@](C)(O)[C@@H](C)O)NC(=O)[C@H]5CSC(=N5)C(=CC)NC(=O)[C@H]([C@@H](C)O)NC(=O)c5csc(n5)[C@]3(CC2)NC(=O)[C@H](C)NC(=O)C(=C)NC(=O)[C@H](C)NC(=O)[C@H](C(C)CC)N[C@@H]2C=Cc3c([C@H](C)O)cc(nc3[C@H]2O)C(=O)O[C@@H]4C)n1)C(N)=O (stereo partly drawn),-6.13
5,COC(=O)[C@@H]1[C@H]2C[C@H]3c4[nH]c5ccccc5c4CCN3C[C@@H]2CC[C@@H]1O,-0.402
6,C=C1CCC2C(CC2(C)C)C(=O)CCC1O (stereo not drawn),-1.93
7,c1ccc2cc(C3=NCCN3)ncc2c1,-4.69
8,CC(C)CC1NC(=O)C(C)NC1=O (stereo not drawn),-5.83
9,Nc1ccc(/N=N/c2ccccc2)c(N)n1,-1.01
10,CC1(C)CC[C@]2(C(=O)O)CC[C@]3(C)C(=CCC4[C@@]5(C)CC[C@H](O[C@@H]6OC[C@H](O)[C@H](O)[C@H]6O)[C@@](C)(CO)C5CC[C@]43C)C2C1 (stereo partly drawn),-2.37
11,CC1(C)CC[C@]2(C(=O)O[C@@H]3O[C@H](CO)[C@@H](O)[C@H](O)[C@H]3O)CC[C@]3(C)C(=CCC4[C@@]5(C)C[C@@H](O)[C@H](O)[C@](C)(CO)C5CC[C@]43C)C2[C@@H]1O (stereo partly drawn),1.6
12,CS(=O)c1ccc(-c2nc(-c3ccc(F)cc3)c(-c3ccncc3)[nH]2)cc1 (stereo not drawn),3.26
13,CC(=O)O[C@@H]1CC2C(C)(C)C(=O)CC[C@]2(C)C2CC[C@@]3(C)[C@H](c4ccoc4)OC(=O)C4OC43[C@@]21C (stereo partly drawn),-5.48
14,COc1c2c(cc3occ(-c4ccc5c(c4)OCO5)c(=O)c13)OC(C)(C)C=C2,1.71
15,c1ccc(COCCCc2cnc[nH]2)cc1,2.2
16,CC/C(=C(/CC)c1ccc(O)cc1)c1ccc(O)cc1,1.77
17,CCCCc1ccc2[nH]c(NC(=O)OC)nc2c1,-5.71 and -2.34
18,CC1(C)CC[C@@]2(C(=O)O[C@@H]3O[C@H](CO)[C@@H](O)[C@H](O)[C@H]3O)C(C1)C1=CCC3[C@@]4(C)CC[C@@H](O[C@@H]5O[C@H](CO)[C@@H](O)[C@H](O)[C@H]5O[C@@H]5O[C@H](CO)[C@@H](O)[C@H](O)[C@H]5O)C(C)(C)C4CC[C@@]3(C)[C@]1(C)C[C@H]2O (stereo partly drawn),0.124 ± 0.97
19,C/C=C(/C)C(=O)O[C@H]1C=C(C)C[C@H](OC(=O)c2ccc(O)cc2)C2[C@](O)(C(C)C)CC[C@@]21C (stereo partly drawn),-3.37
20,CC(=O)OCC(=O)[C@@]1(O)CCC2C3C[C@H](C)C4=CC(=O)C=CC4(C)C3[C@@H](O)CC21C (stereo partly drawn),-2.52

row,Structure (SMILES),cell shape (Z-score)
1,O=C(/C=C/c1ccc(O)cc1)CC(=O)/C=C/c1ccc(O)cc1,-1.34
2,CC1(C)C(=O)C=C[C@@]2(C)C1CC(=O)[C@]1(C)C2CC[C@@]2(C)[C@H](c3ccoc3)OC(=O)[C@H]3O[C@]321 (stereo partly drawn),-1.42
3,CC(C)Cn1cnc2c(N)nc3ccccc3c21,3.03
4,O=C(Nc1ccc([N+](=O)[O-])cc1O)Nc1ccccc1Br,-4.95 ± 7.5
5,O=C(CCCN1CCC(O)(c2cccc(C(F)(F)F)c2)CC1)c1ccc(F)cc1,-0.261
6,CC(=O)OCC(=O)[C@@]1(O)CCC2C3CCC4=CC(=O)CC[C@]4(C)C3C(=O)C[C@@]21C (stereo partly drawn),-0.245
7,CC(=O)O[C@@H]1[C@@H](O)[C@H](C)O[C@@H](O[C@H]2[C@@H]3C=CO[C@@H](O[C@@H]4O[C@H](CO)[C@@H](O)[C@H](O)[C@H]4O)[C@@H]3[C@@]3(CO)O[C@@H]23)[C@@H]1OC(=O)/C=C/c1ccc(O)cc1,-0.936 ± 2.8
8,CN(C)CCCN1c2ccccc2CCc2ccc(Cl)cc21,1.86
9,COC(=O)C(CCCNC(=N)N)NC(=O)CCCc1c(-c2ccccc2)[nH]c2c(F)cc(F)cc12 (stereo not drawn),6.11
10,O=C1c2ccccc2-c2nc3nonc3nc21,-6.25
11,O=c1c(OC2OC(CO)C(O)C(O)C2OC2OC(CO)C(O)C(O)C2O)c(-c2ccc(O)cc2)oc2cc(O)cc(O)c12 (stereo not drawn),0.138 ± 1.7
12,COC1=CC(=O)CC(C)C12Oc1cc(OC)cc(O)c1C2=O (stereo not drawn),1.27
13,C/C=C/C#CC#C[C@@H](O[C@@H]1O[C@H](CO)[C@@H](O)[C@H](O)[C@H]1O)[C@H](O)/C=C/CCCO,-5.71
14,CCOC(=O)C1C(=O)C(=O)Nc2ccccc21 (stereo not drawn),2.09
15,C[C@H]1CN([C@@H](C)CO)S(=O)(=O)c2ccc(C#Cc3ccncc3)cc2O[C@@H]1CN(C)C(=O)Nc1ccc2c(c1)OCO2,-10.9
16,Cc1cc(O)c2c(c1)C(=O)c1cccc(O)c1C2=O,3.93
17,COC(=O)Nc1nc2cc(SC(C)C)ccc2[nH]1,-4.88 ± 0.16
18,O=C(O)CCCN1C(=O)c2cccc3cccc(c23)C1=O,1.83
